# Reference: article PMC7862700, “An all-to-all approach to the identification of sequence-specific readers for epigenetic DNA modifications on cytosine”
# Assays:
# Assay in all cases: DAPPL (digital affinity profiling via proximity ligation, sequencing); 10 mM Tris-HCl pH 7.5, 50 mM NaCl, 1 mM DTT, 4% glycerol, room temperature, 30 min; GST-TFs on glutathione beads, 16-mer random dsDNA library, 0.1% formaldehyde crosslink after washing; high values mean tight binding
# [1] = target: T1, FLI1 (Homo sapiens, UniProt Q01543 1-452); conditions: protein: recombinant; tags: N-terminal GST; dsDNA, one strand shown
# T1 sequence: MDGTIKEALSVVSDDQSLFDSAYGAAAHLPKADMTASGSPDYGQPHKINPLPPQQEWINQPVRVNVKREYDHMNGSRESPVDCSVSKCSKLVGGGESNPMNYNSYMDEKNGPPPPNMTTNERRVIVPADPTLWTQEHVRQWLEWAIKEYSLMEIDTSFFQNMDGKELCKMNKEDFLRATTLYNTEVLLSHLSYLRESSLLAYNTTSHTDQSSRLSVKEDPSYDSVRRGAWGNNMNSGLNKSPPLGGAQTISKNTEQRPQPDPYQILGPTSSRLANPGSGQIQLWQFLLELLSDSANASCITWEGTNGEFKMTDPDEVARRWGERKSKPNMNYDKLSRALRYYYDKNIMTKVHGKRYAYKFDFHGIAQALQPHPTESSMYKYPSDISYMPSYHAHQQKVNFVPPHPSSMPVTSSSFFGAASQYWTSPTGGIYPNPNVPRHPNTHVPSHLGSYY
# Summary of the method: (§1)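 The binding signal reported is, for every hexamer, its read frequency for a factor over its read frequency for the tag-only sample. Reads came from pools of yeast-expressed, GST-fused human transcription factors on glutathione beads, barcoded with DNA and mixed with that sample, which were incubated with 200 nmole of a random double-stranded 16-mer DNA library in Tris/NaCl/DTT/glycerol buffer at room temperature for 30 min. After washing, the pools were crosslinked with 0.1% formaldehyde, proximity-ligated with BsaI/T4 ligase for 1 h at 37 °C, PCR-amplified and sequenced on an Illumina NextSeq500.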
# [2] = target: T2, ELK1 (Homo sapiens, UniProt P19419 1-428); conditions: protein: recombinant; tags: N-terminal GST; dsDNA, one strand shown
# T2 sequence: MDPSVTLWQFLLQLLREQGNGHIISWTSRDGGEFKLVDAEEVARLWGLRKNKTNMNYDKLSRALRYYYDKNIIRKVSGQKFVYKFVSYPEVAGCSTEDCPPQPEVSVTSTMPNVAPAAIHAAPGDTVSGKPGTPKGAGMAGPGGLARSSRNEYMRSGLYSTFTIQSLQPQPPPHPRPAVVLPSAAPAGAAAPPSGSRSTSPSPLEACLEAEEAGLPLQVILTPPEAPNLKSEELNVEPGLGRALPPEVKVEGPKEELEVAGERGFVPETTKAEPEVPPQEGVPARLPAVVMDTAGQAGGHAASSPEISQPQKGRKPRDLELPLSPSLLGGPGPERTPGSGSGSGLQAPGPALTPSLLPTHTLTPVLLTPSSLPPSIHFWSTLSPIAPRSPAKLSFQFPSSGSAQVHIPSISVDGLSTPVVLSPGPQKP
# Summary of the method: as §1
# [3] = target: T3, GABPA (Homo sapiens, UniProt Q06546 1-454); conditions: protein: recombinant; tags: N-terminal GST; dsDNA, one strand shown
# T3 sequence: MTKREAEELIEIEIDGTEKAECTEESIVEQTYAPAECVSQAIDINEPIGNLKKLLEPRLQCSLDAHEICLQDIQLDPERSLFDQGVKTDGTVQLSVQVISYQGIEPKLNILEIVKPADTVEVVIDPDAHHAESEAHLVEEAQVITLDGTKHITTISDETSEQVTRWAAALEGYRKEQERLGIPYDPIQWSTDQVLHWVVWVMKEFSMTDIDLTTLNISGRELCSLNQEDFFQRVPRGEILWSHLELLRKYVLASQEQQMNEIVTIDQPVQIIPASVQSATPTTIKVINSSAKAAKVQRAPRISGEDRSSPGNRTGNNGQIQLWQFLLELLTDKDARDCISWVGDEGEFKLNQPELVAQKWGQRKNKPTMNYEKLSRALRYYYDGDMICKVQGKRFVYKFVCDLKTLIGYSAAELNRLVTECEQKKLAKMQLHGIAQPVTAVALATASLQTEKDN
# Summary of the method: as §1
# [4] = target: T4, ERG (Homo sapiens, UniProt P11308 1-479); conditions: protein: recombinant; tags: N-terminal GST; dsDNA, one strand shown
# T4 sequence: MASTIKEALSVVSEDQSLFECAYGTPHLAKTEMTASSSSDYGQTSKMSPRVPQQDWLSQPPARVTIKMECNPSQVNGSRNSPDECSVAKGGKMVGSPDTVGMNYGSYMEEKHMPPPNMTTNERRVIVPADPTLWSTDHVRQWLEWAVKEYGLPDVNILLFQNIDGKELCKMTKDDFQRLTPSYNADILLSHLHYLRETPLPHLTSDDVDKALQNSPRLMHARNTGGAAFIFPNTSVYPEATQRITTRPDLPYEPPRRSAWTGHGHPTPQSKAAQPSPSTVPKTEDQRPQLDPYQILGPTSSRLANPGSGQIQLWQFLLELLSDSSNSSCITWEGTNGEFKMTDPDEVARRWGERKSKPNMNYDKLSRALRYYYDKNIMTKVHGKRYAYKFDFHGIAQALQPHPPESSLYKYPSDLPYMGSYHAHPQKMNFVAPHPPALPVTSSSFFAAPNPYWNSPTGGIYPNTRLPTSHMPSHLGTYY
# Summary of the method: as §1
# [5] = target: ELF1 (Homo sapiens, UniProt P32519 1-619); conditions: protein: recombinant; tags: N-terminal GST; dsDNA, one strand shown
# Summary of the method: as §1
# [6] = target: T5, EHF (Homo sapiens, UniProt Q9NZC4 1-300); conditions: protein: recombinant; tags: N-terminal GST; dsDNA, one strand shown
# T5 sequence: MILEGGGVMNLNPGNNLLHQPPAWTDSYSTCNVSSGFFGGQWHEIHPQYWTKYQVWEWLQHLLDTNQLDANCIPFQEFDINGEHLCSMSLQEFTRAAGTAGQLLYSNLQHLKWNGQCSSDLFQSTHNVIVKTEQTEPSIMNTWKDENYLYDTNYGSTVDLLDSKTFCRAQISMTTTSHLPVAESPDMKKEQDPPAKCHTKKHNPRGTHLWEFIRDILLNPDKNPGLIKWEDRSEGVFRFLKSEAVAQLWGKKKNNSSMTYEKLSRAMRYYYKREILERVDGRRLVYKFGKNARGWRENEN
# Summary of the method: as §1
# [7] = target: SPI1 (Homo sapiens, UniProt P17947 1-270); conditions: protein: recombinant; tags: N-terminal GST; dsDNA, one strand shown
# Summary of the method: as §1
# [8] = target: SPIB (Homo sapiens, UniProt Q01892 1-262); conditions: protein: recombinant; tags: N-terminal GST; dsDNA, one strand shown
# Summary of the method: as §1
# [9] = target: T6, ELK3 (Homo sapiens, UniProt P41970 1-407); conditions: protein: recombinant; tags: N-terminal GST; dsDNA, one strand shown
# T6 sequence: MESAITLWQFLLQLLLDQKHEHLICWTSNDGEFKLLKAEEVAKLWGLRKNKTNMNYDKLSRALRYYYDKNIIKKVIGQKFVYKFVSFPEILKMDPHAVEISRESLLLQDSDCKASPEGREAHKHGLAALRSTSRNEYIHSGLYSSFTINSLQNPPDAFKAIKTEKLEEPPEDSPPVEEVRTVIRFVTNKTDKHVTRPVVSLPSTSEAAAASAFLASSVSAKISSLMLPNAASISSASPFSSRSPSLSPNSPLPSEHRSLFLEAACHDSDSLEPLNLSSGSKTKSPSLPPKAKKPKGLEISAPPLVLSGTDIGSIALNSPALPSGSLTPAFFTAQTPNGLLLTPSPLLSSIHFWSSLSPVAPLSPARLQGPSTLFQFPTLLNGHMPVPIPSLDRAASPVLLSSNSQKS
# Summary of the method: as §1
# [10] = target: T7, FEV (Homo sapiens, UniProt Q99581 1-238); conditions: protein: recombinant; tags: N-terminal GST; dsDNA, one strand shown
# T7 sequence: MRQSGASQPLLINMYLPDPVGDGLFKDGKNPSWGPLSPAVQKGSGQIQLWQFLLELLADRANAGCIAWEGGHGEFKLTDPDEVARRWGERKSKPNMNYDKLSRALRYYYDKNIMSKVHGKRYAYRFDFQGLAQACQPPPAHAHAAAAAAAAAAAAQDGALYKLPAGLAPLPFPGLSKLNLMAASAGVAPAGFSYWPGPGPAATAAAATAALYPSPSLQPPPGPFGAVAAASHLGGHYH
# Summary of the method: as §1
# [11] = target: ETV5 (Homo sapiens, UniProt P41161 1-510); conditions: protein: recombinant; tags: N-terminal GST; dsDNA, one strand shown
# Summary of the method: as §1
# [12] = target: HSF1 (Homo sapiens, UniProt Q00613 1-529); conditions: protein: recombinant; tags: N-terminal GST; chain copies: 3; dsDNA, one strand shown
# Summary of the method: as §1
# [13] = target: T8, SPIC (Homo sapiens, UniProt Q8N5J4 1-248); conditions: protein: recombinant; tags: N-terminal GST; dsDNA, one strand shown
# T8 sequence: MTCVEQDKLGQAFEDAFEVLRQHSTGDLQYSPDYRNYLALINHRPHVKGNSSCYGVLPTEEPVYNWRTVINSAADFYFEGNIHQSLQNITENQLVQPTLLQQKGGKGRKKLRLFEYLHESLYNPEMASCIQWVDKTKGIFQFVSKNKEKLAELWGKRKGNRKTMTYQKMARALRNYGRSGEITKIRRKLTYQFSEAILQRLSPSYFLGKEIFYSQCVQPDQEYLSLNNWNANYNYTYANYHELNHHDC
# Summary of the method: as §1
# [14] = target: ELF4 (Homo sapiens, UniProt Q99607 1-663); conditions: protein: recombinant; tags: N-terminal GST; dsDNA, one strand shown
# Summary of the method: as §1
# [15] = target: T9, ELK4 (Homo sapiens, UniProt P28324-2 1-405); conditions: protein: recombinant; tags: N-terminal GST; dsDNA, one strand shown
# T9 sequence: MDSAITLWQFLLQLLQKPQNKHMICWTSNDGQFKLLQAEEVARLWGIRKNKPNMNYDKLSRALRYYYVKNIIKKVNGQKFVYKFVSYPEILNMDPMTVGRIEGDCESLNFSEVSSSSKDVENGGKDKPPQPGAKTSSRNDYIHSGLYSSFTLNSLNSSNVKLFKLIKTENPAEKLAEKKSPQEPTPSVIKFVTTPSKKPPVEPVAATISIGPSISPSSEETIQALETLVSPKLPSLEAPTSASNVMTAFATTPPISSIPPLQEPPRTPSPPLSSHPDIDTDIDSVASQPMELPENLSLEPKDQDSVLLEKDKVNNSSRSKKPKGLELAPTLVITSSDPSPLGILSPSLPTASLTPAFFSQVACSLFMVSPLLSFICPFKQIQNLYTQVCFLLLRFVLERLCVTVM
# Summary of the method: as §1
# [16] = target: T10, ETV2 (Homo sapiens, UniProt O00321 1-342); conditions: protein: recombinant; tags: N-terminal GST; dsDNA, one strand shown
# T10 sequence: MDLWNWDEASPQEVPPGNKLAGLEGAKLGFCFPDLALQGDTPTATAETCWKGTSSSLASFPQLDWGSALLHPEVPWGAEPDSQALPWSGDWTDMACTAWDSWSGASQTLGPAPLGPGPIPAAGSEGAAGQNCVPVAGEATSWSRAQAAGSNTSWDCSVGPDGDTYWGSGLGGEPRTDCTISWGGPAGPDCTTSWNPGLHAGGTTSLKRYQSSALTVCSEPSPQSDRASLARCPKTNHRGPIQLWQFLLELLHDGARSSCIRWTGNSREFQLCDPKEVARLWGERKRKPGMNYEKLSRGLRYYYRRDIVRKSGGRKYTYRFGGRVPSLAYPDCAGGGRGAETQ
# Summary of the method: as §1
# [17] = target: T11, ELF3 (Homo sapiens, UniProt P78545 1-371); conditions: protein: recombinant; tags: N-terminal GST; dsDNA, one strand shown
# T11 sequence: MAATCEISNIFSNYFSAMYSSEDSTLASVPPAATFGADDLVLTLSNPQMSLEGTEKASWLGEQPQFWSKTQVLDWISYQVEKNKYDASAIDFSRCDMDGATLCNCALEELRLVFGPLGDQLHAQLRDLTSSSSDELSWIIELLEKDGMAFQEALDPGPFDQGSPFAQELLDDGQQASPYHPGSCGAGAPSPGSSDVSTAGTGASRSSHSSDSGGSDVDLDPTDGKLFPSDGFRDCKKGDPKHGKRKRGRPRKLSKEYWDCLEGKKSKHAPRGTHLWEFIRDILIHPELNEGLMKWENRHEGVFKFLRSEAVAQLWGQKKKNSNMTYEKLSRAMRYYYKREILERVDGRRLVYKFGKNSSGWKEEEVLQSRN
# Summary of the method: as §1
# [18] = target: CRX (Homo sapiens, UniProt O43186 1-299); conditions: protein: recombinant; tags: N-terminal GST; dsDNA, one strand shown
# Summary of the method: as §1
# [19] = target: ETV1 (Homo sapiens, UniProt P50549 1-477); conditions: protein: recombinant; tags: N-terminal GST; dsDNA, one strand shown
# Summary of the method: as §1
# Sequence of ELF4 (Q99607 whole entry): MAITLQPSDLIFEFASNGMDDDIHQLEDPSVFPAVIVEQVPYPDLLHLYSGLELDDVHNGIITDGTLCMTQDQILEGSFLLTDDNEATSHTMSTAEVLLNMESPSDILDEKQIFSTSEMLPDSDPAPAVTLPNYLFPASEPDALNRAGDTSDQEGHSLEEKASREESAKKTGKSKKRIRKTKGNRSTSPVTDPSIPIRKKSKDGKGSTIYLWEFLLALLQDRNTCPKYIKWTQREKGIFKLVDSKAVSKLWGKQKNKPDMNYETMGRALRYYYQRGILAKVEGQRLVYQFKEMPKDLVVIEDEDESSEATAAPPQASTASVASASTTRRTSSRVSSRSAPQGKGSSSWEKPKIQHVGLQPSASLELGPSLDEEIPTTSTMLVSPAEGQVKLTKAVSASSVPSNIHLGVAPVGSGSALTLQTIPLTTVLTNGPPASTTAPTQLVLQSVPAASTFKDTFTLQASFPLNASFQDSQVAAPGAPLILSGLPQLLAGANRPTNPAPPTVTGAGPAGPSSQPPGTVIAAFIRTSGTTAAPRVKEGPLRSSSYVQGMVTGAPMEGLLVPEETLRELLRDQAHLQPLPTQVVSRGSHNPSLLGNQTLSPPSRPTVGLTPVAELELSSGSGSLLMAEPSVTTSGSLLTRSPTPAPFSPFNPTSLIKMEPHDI
# Sequence of HSF1 (Q00613 whole entry): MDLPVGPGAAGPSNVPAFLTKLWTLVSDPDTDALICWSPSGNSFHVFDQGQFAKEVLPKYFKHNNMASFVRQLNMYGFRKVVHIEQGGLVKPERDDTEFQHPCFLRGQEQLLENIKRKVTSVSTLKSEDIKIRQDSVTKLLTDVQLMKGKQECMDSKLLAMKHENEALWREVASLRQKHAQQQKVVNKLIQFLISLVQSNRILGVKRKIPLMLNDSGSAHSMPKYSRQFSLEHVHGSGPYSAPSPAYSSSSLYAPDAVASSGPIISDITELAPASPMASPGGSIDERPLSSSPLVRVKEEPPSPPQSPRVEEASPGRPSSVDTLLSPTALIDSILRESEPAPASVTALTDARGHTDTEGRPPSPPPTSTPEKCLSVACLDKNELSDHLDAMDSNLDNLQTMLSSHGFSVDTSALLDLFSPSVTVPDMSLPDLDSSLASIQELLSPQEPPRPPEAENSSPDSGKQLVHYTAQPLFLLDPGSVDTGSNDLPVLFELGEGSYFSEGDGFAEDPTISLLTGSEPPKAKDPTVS
# Sequence of CRX (O43186 whole entry): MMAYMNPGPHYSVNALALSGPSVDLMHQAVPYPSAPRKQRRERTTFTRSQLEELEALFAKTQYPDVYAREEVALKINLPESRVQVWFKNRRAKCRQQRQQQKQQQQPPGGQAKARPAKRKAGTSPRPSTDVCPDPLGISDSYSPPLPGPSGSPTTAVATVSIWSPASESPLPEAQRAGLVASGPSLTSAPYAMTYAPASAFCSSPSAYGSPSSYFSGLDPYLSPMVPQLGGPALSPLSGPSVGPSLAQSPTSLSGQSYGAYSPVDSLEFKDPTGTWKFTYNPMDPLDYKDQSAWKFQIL
# Sequence of ETV5 (P41161 whole entry): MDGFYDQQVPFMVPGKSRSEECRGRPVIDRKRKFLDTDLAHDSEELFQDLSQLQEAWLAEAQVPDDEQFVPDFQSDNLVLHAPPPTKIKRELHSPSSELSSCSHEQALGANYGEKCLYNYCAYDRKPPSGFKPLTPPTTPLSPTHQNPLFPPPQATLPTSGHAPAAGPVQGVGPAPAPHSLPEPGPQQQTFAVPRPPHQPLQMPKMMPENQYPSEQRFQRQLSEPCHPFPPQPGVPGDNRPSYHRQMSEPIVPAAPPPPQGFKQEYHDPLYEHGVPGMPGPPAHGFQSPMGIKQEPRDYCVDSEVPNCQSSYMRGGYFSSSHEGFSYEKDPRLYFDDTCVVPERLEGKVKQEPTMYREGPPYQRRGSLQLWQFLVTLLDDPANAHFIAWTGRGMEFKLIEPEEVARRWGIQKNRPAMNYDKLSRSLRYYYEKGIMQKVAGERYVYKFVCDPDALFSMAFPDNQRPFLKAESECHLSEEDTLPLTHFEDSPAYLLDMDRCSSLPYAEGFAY
# Sequence of ETV1 (P50549 whole entry): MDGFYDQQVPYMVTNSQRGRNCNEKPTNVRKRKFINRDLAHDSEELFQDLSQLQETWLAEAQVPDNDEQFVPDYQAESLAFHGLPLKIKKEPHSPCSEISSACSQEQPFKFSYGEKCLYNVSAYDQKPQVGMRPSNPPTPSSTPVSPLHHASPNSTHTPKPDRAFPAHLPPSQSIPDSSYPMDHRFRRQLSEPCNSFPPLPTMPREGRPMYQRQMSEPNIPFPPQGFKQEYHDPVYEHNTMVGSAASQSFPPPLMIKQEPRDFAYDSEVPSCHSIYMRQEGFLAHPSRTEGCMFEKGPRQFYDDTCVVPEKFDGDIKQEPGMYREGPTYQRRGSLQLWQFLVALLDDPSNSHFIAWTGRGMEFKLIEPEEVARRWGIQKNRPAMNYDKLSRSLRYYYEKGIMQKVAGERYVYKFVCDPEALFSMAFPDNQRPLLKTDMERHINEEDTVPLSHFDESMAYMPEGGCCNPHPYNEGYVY
# Sequence of SPIB (Q01892 whole entry): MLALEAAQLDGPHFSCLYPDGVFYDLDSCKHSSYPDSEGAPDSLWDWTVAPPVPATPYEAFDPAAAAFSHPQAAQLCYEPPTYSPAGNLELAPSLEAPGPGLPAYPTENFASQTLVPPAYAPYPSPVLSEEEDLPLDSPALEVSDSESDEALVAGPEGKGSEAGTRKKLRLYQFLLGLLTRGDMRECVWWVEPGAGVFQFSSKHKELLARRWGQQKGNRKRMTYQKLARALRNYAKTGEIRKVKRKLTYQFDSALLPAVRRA
# Sequence of ELF1 (P32519 whole entry): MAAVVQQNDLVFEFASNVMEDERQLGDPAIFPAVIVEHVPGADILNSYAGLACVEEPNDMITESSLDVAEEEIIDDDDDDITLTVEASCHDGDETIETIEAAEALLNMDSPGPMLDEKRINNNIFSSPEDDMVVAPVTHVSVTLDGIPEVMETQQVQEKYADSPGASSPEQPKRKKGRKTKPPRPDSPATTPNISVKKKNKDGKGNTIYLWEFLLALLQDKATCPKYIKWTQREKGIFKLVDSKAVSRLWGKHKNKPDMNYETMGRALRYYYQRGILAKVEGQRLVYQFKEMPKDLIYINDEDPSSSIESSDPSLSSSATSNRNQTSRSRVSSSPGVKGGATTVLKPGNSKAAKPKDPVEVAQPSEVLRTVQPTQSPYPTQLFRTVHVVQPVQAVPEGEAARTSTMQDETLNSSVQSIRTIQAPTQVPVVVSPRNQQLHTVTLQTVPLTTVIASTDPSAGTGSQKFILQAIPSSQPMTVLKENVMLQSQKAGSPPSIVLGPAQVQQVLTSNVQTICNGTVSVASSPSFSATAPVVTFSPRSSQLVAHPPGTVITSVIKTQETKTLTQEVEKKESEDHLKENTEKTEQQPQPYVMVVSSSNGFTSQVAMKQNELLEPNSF
sequence,measurement,setting,value
ATGGGT,binding signal,[1],"1.39 fold enrichment (6-mer frequency, TF over GST control)"
same,binding signal,[2],"1.37 fold enrichment (6-mer frequency, TF over GST control)"
same,binding signal,[3],"1.28 fold enrichment (6-mer frequency, TF over GST control)"
same,binding signal,[4],"1.43 fold enrichment (6-mer frequency, TF over GST control)"
same,binding signal,[5],"1.3 fold enrichment (6-mer frequency, TF over GST control)"
same,binding signal,[6],"1.46 fold enrichment (6-mer frequency, TF over GST control)"
same,binding signal,[7],"1.21 fold enrichment (6-mer frequency, TF over GST control)"
same,binding signal,[8],"1.29 fold enrichment (6-mer frequency, TF over GST control)"
same,binding signal,[9],"1.44 fold enrichment (6-mer frequency, TF over GST control)"
same,binding signal,[10],"1.28 fold enrichment (6-mer frequency, TF over GST control)"
same,binding signal,[11],"1.5 fold enrichment (6-mer frequency, TF over GST control)"
same,binding signal,[12],"1.08 fold enrichment (6-mer frequency, TF over GST control)"
same,binding signal,[13],"1.36 fold enrichment (6-mer frequency, TF over GST control)"
same,binding signal,[14],"1.35 fold enrichment (6-mer frequency, TF over GST control)"
same,binding signal,[15],"1.33 fold enrichment (6-mer frequency, TF over GST control)"
same,binding signal,[16],"1.36 fold enrichment (6-mer frequency, TF over GST control)"
same,binding signal,[17],"1.31 fold enrichment (6-mer frequency, TF over GST control)"
same,binding signal,[18],"1.11 fold enrichment (6-mer frequency, TF over GST control)"
same,binding signal,[19],"1.21 fold enrichment (6-mer frequency, TF over GST control)"
